Most compounds without a hit are left out; they make up all but 4.3% or so of the library.
DRD3 agonist: agonists of human D3 dopamine receptor; P35462; D3R DiscoveRx beta-arrestin cells, luminescence, 90 min; max activation, %; actives 0.58% (n = 410,000); AID 652048; in the data active = max activation above about 30%; note: 0% is about no effect
Target sequence (P35462 whole entry, looked up): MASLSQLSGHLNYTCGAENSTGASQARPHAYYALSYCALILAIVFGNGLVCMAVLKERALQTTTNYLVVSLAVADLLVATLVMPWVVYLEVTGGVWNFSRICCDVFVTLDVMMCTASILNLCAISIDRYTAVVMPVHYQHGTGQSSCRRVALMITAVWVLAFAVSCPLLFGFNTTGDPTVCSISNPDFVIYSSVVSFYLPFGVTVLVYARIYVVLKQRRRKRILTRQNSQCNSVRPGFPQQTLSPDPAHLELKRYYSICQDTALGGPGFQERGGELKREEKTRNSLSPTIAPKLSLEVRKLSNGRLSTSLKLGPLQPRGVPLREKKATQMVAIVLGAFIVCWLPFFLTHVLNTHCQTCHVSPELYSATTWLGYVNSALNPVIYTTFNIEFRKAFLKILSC
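Cells at 1500/well, incubated overnight, then treated with pinned compounds (dopamine as control) for 90 min at 37 degrees C. DiscoveRx reagent added for 30 - 60 minutes at room temperature; luminescence read.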
D3 antag: antagonists of human D3 dopamine receptor | D3R cells, DiscoveRx beta-arrestin luminescence, antagonist mode; stronger effect = lower value | actives 2.5% (n = 360,000) | P35462 | max response, negative = inhibition, %; in the data active = max response below about -50%; inconclusive = no clear call, values can overlap the other calls; note: % is set by controls: 0 for no effect and ±100 for the full control effect
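Cells expressing the human receptor were seeded at 1500 cells/well, incubated overnight at 37 degrees C in 5% CO2, then exposed to library compounds with dopamine controls for 90 minutes at 37 degrees C before luminescent detection.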
GLP-1R inv ag: acts as inverse agonist at human GLP-1 receptor; HEK293 GLP-1R CRE-luciferase, luminescence, 24 h; GLP-1R form is constitutively active; P43220; Potency, µM (highest dose often 38.3 µM), for the others: top-dose activity change, negative = inhibition, actives largely listed as inhibitors; actives 1.6% (n = 410,000); AID 624417; note: potency is the fitted concentration of half-maximal effect; % is set by controls: 0 for no effect and ±100 for the full control effect; nearly all actives have a fitted effect of over 55% in size
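Assay principle: reduced luminescence from a cAMP-responsive reporter in HEK293 cells co-expressing a constitutively active GLP-1R. Conditions: 24 hr compound incubation, 37 deg C, 5% CO2.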
GLP-1R agonist: agonists of human GLP-1 receptor | P43220 | HEK293 GLP-1R CRE-luciferase, luminescence, 4-6 h; cells express a hypersensitive GLP-1R form | Potency, µM (top dose mostly 45.6 µM), inactives show at the top dose activation, usual class: activators | actives 0.007% (n = 380,000); note: potency is the fitted concentration of half-maximal effect; % of control where 0% means no effect
Active calls of the source: *; ? = inconclusive; . = no result given; [ ] = remark or other dose. Unless noted, calls come from the whole dose curve; as a rule, active = well fitted curve in the direction sought with a large enough effect; inconclusive = small, poorly fitted or top-dose-only effect, or another doubt; inactive = no such curve, though single readings can be large; an effect the other way counts as inactive or inconclusive.

SMILES	DRD3 agonist	D3 antag	GLP-1R inv ag	GLP-1R agonist
C[C@]12CC[C@@H]3c4ccc(O)cc4CC[C@H]3[C@@H]1CC[C@@H]2OP(=O)(O)O	0	.	.	.
Cc1ccc(C)c(CN2C(=O)CSc3ccc(C(=O)NCCc4ccc(Cl)cc4)cc32)c1	2	.	12%	-1%
Cc1ccc(N2C(=O)CC(N3CCN(C4CCc5ccccc5C4)CC3)C2=O)cc1 (configuration not stated)	-14	-55*	-24%	-5%
CC(=O)N1CCCC(C)(C(=O)Nc2ccc3nc(C)ccc3c2)C1 (configuration not stated)	4	-52*	6%	11%
COc1ccc([C@H]2CC(=O)C=C(c3ccc(C(=O)O)cc3)C2)cc1OC	31*	2	57%	-2%
CCN(CC)C(=O)C1CCCN(Cc2ccccc2)C1 (configuration not stated)	-1	-23	0%	0%
CCCc1nc2c(s1)CCc1onc(-c3cccc([N+](=O)[O-])c3)c1-2	34*	49	8%	-6%
Cc1ccc(C)c(S(=O)(=O)c2cnc(SCC(=O)Nc3ccc(F)cc3F)[nH]c2=O)c1	-5	.	4%	-8%
Oc1ccc(C=NCC2COc3ccccc3O2)cc1 (configuration not stated)	-32	-24	?	-3%
CN1C(=O)/C(=C/c2ccc(OCc3ccc(F)cc3)cc2)N(C)C1=S	1	-12	10%	10%
COc1ccc(C(c2nnnn2CCc2ccccc2)N2CCN(C3CCCC3)CC2)cc1 (configuration not stated)	0	-85*	-30%	1%
CCC(=O)N1c2ccccc2CC1C(=O)NCc1ccc(N(C)C)cc1 (configuration not stated)	-10	.	5%	.
Cc1ccc(S(=O)(=O)c2cnc(-c3ccccc3)nc2N2CCN(C)CC2)cc1	-15	?	?	2%
O=C1CSC(c2ccccc2F)N1CCN1CCCCC1 (configuration not stated)	-6	-86*	4%	-5%
Cc1nn(C(C)(C)C)c(OC(=O)c2cccs2)c1Sc1ccccc1	-4	-53*	-15%	-23%
N#C/C(=C\c1ccc(-c2ccc(C(=O)O)cc2)o1)C(=O)Nc1ccccc1C(=O)O	21	.	10%	.
O=C(CN1CCN(C2CCCCC2)CC1)c1c[nH]c2ccccc12	-2	-69*	-11%	2%
CCOC(=O)c1[nH]c(C)c(CCC(=O)Nc2cccc(SC)c2)c1C	-16	.	?	.
CCCCCN1C(C(=O)c2ccccc2)=C(OC(=O)CC)c2ccccc2S1(=O)=O	-28	.	13µM*	.
Cc1cc(NC(=O)c2oc3c(c2C)-c2[nH]ncc2CC3)ccc1Br	-24	.	?	.
O=C(/C=C/c1cccs1)N1CCC2(CC1)Oc1ccc(Cl)cc1C(=O)C21CC(c2cccnc2)=NO1 (configuration not stated)	37*	80	?	1%
Cc1cccc(NC(=O)C2CCN(S(=O)(=O)c3ccc4c(c3)OCCCO4)CC2)n1	-13	10	-19%	6%
Clc1ccc(-c2csc(NNC3=NCCCCC3)n2)cc1	-1	-78*	?	-1%
Cc1cc(=O)n2nc(N3CCC(C(=O)Nc4ccc(C)c(Cl)c4)CC3)sc2n1	6	.	-11%	.
CCOc1ccc(-c2nc(CSCC(=O)NC3CCN(Cc4ccccc4)CC3)c(C)o2)cc1	-5	-117*	8.9µM*	8%
SMILES	DRD3 agonist	D3 antag	GLP-1R inv ag	GLP-1R agonist
c1cncc(-c2nc(N3CCCCCC3)c3ccccc3n2)c1	0	-1	-2%	16%
CC(C)(C)OC(=O)N(Cc1ccccc1)Cc1ccc(OCc2cccc(NC(=O)C3CC3)c2)cc1	65*	113	2%	-6%
CO[C@H]1C[C@H](O[C@@H]2/C(C)=C/C[C@@H]3C[C@@H](C[C@]4(CC[C@H](C)[C@@H](C5CCCCC5)O4)O3)OC(=O)[C@@H]3C=C(C)/C(=N/O)[C@H]4OC/C(=C\C=C\[C@@H]2C)[C@]43O)O[C@@H](C)[C@@H]1O	-3	.	.	.
Cc1ccc(CN=Cc2[nH]c3ccc(Br)c(Cl)c3c2O)cc1	-26	-101*	4%	9%
COc1cc2oc3ccc(C#Cc4ccc(N)cc4)cc3c(=O)c2cc1OC	25	53	9%	13%
CCOc1ccc(CCN2C(=S)N([C@@H](CC(C)C)CN3CCCC3CN3C(=S)NC[C@@H]3Cc3ccc(O)cc3)C[C@@H]2Cc2ccc(O)cc2)cc1 (some centres not stated)	6	-24	?	-1%
COc1ccc(-c2nnc(SCC(=O)N3CCN(c4ccccc4)CC3)o2)cc1OC	-4	9	14%	-6%
Cc1cccc(-c2nc3scc(CCNS(=O)(=O)c4ccc(F)c(C(F)(F)F)c4)n3n2)c1	-4	.	-20%	.
COC1CCCN(C(=O)c2ccc(OC3CCN(CCc4ccccc4)CC3)cc2)C1 (configuration not stated)	-10	-55*	-18%[7.66 µM]	3%
CCOc1ccc(OCCN2CCCCC2)cc1	-8	-18	2%	-11%
Cc1onc(-c2ccccc2Cl)c1C(=O)O/N=C(\N)c1ccccc1	4	12	10µM*	16%
CCCCc1cc(=O)oc2cc(C)c(CN3CCCC3)c(O)c12	30*	16	-3%	-16%
COc1ccc(C(=O)NNC(=O)OC(C)(C)C)cc1	-5	14	1%	3%
CCOc1ncccc1C(=O)OCc1ccc(Cl)cc1	2	-15	22%	8%
COc1ccc(C(C(=O)Nc2ccc(C(C)C)cc2)N(C)C(=O)Cc2cccs2)cc1 (configuration not stated)	-12	.	3.2µM*	.
CCCCCCN1C[C@@H](n2cc(COC(=O)c3ccccc3)nn2)[C@H](O)C[C@@H]1c1ccc(OC)cc1	-7	-28	14µM*	-3%
CCOC(=O)c1cnc2c(C)c(Cl)ccc2c1N1CCN(CC)CC1	-5	8	7.9µM*	14%
O=C(C1CCCCC1)N1CCCC(c2nc3c(nnn3Cc3ccccc3)c(=O)[nH]2)C1 (configuration not stated)	9	-108*	?	9%
COc1cccc(N(C(=O)c2ccco2)c2nc(-c3sc(NC(=O)c4ccco4)nc3C)cs2)c1	32*	77	-15%	4%
COc1ccc2c(c1)C=C(CN1CCC(CO)(CCc3ccccc3)CC1)CO2	-22	-87*	?	22%
Oc1ccc(CCNc2ncnc3ccc(Cl)cc23)cc1	52*	51	?	-4%
O=C(NCC12CC3CC(CC(C3)C1)C2)c1nn2c(c1Cl)NC(c1ccco1)CC2C(F)(F)F (configuration not stated)	1	7	4µM*	-9%
Cc1cccc(N2CCN(C(=O)CN3C(=O)COc4ccc(S(=O)(=O)N5CCCC5)cc43)CC2)c1C	-4	.	-2%	-6%
CCCC(=O)Nc1nc2ccc3nc(C)sc3c2s1	0	10	43%	8%
COc1cc2c3c(cccc3c1)C(=O)N(CCN1CCCC1)C2=O	-1	0	4.5µM*	-8%
SMILES	DRD3 agonist	D3 antag	GLP-1R inv ag	GLP-1R agonist
OC(c1cccc(CN2CCCCC2)c1)c1ncc(-c2cccc3ccccc23)[nH]1 (configuration not stated)	-18	-54*	?	8%
Cc1ccc(-c2nc(NCCN3CCOCC3)c3ccccc3n2)cc1	2	-24	0%	9%
C/C(=N\OCc1nc2ccccc2c(=O)n1/N=C/c1cc(C)cc([N+](=O)[O-])c1O)c1ccccc1	2	-6	14%	0%
O=C(c1ccc(F)cc1)N1CCN(Cc2ccccc2)CC1	-17	?	0%	-17%
COc1cn(CC(=O)Nc2ccccc2)c(CN2CCCCC2)cc1=O	2	.	13%	.
CCc1nc2c(OCC(=O)N3CCOCC3)cccn2c1N(C)C(=O)COc1ccccc1	2	-53*	-2%	-3%

From PubChem BioAssay
